Measured values published in PubChem BioAssay (Tox21).
Values joined by “and” are separate entries in the source; they are usually repeats but may differ in a detail not shown here. Equal entries are not always repeated. The source holds several records for some structures; these can differ, active in one and inactive in another. Active and inactive are the calls of the source. Where a call stands in place of a potency, no number is given. Unless noted, calls follow the shape of the dose curve; as a rule, active = well fitted curve in the direction sought with a large enough effect in the repeat runs; inconclusive = weak or mixed curves; inactive = no such curve, though single readings can be large; an effect the other way counts as inactive or inconclusive.

How the values were obtained:
[1] = qHTS assay to identify small molecule antagonists of the glucocorticoid receptor (GR) signaling pathway - cell viability counter screen (AID 720693); also: nearly all actives have a fitted effect of over 55% in size
[2] = qHTS assay for identifying genotoxic compounds that show differential cytotoxicity against isogenic chicken DT40 cell lines with known DNA damage response pathways - wild type cell line (AID 743012); also: nearly all actives have a fitted effect of over 60% in size; also: potency is read from the fitted curve at half-maximal effect
Summary of the method: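 CellTiter-Glo luminescence readout of viability in wild type DT40 cells after 40 h compound exposure at 37 C/5% CO2; 300 cells/well; reagent incubated 30 min at room temperature before reading.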

[3] = qHTS assay for identifying genotoxic compounds that show differential cytotoxicity against isogenic chicken DT40 cell lines with known DNA damage response pathways - Rev3 mutant cell line (AID 743014); also: nearly all actives have a fitted effect of over 55% in size; also: potency is read from the fitted curve at half-maximal effect
[4] = qHTS assay for identifying genotoxic compounds that show differential cytotoxicity against isogenic chicken DT40 cell lines with known DNA damage response pathways - Rad54/Ku70 mutant cell line (AID 743015); also: nearly all actives have a fitted effect of over 60% in size; also: potency is read from the fitted curve at half-maximal effect
[5] = qHTS assay to identify small molecule antagonists of the androgen receptor (AR) signaling pathway - cell viability counter screen (AID 743033; also: nearly all actives have a fitted effect of over 45% in size)
[6] = qHTS assay to identify small molecule antagonists of the androgen receptor (AR) signaling pathway using the MDA cell line - cell viability counter screen (AID 743041; also: nearly all actives have a fitted effect of over 45% in size)
Summary of the method: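 Using the breast carcinoma line MDA-kb2 AR-luc, test chemicals were co-incubated with R1881 for 16 h; CellTiter-Fluor reagent, added at 15.5 h, provided a fluorescence measure of live cells.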

[7] = test system: thyroid hormone receptor (rat, GH3 cells); experiment: qHTS assay to identify small molecule agonists of the thyroid receptor (TR) signaling pathway (AID 743066; calls by dose curve)
[8] = target: Estrogen receptor (Homo sapiens) (UniProt P03372); experiment: qHTS assay to identify small molecule antagonists of the estrogen receptor alpha (ER-alpha) signaling pathway (AID 743069; active = well fitted curve in the direction sought with a large enough effect in the signal ratio in the repeat runs, not every such curve was filed as active; inconclusive = weak or mixed curves, or effect the other way; inactive = no such curve, though single readings can be large or run the other way; the % refers to the signal ratio)
Summary of the method: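 Fluorescence intensity from a beta-lactamase FRET substrate served as the read-out. Cells: HEK293 with stably integrated ER-alpha-UAS-bla reporter. Agonist 17beta-estradiol was co-added with compounds; incubation 18 hr at 37C, substrate 2 hr at room temperature.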

[9] = qHTS assay to identify small molecule antagonists of the estrogen receptor alpha (ER-alpha) signaling pathway - cell viability counter screen (AID 743074; calls by dose curve; also: nearly all actives have a fitted effect of over 45% in size)
[10] = target: Estrogen receptor (Homo sapiens) (UniProt P03372); experiment: qHTS assay to identify small molecule agonists of the estrogen receptor alpha (ER-alpha) signaling pathway (AID 743075; calls by dose curve; also: potency is read from the fitted curve at half-maximal effect)
[11] = target: Estrogen receptor (Homo sapiens) (UniProt P03372); experiment: qHTS assay to identify small molecule agonists of the estrogen receptor alpha (ER-alpha) signaling pathway using the BG1 cell line (AID 743079); also: nearly all actives have a fitted effect of over 20% in size; also: potency is read from the fitted curve at half-maximal effect
[12] = qHTS assay to identify small molecule antagonists of the estrogen receptor alpha (ER-alpha) signaling pathway using the BG1 cell line (AID 743080; calls by dose curve;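 also: BG1 cells stimulated with 17beta-estradiol alongside compound; nearly all actives have a fitted effect of over 25% in size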)
Summary of the method: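 Endogenous full-length ER-alpha in BG1-Luc-4E2 cells drives a stably integrated 4×ERE luciferase gene; compounds were tested against 17beta-estradiol over 21.5 h, with luminescence and multiplexed viability fluorescence recorded.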

[13] = qHTS assay to identify small molecule antagonists of the estrogen receptor alpha (ER-alpha) signaling pathway using the BG1 cell line - cell viability counter screen (AID 743081);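 also: compound given together with 17beta-estradiol as the ER stimulus; nearly all actives have a fitted effect of over 45% in size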
[14] = target: Aromatase (Homo sapiens) (UniProt P11511); experiment: qHTS assay to identify aromatase inhibitors (AID 743083); also: nearly all actives have a fitted effect of over 55% in size
[15] = target: Androgen receptor (Homo sapiens) (UniProt P10275); experiment: qHTS assay to identify small molecule antagonists of the androgen receptor (AR) signaling pathway (AID 743035; active = well fitted inhibition curve with a large enough effect in the signal ratio in the repeat runs, not every such curve was filed as active; inconclusive = weak or mixed curves, or effect the other way; inactive = no such curve, though single readings can be large or run the other way; the % refers to the signal ratio)
Summary of the method: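 AR-bla HEK293 reporter cells; 4 h settle at 37C/5% CO2; compound + R1881 agonist, 16 h at 37C; LiveBLAzer B/G FRET substrate 2 h RT; fluorescence intensity read. qHTS format.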

[16] = target: Androgen receptor (Homo sapiens) (UniProt P10275); experiment: qHTS assay to identify small molecule agonists of the androgen receptor (AR) signaling pathway (AID 743036; active = well fitted activation curve with a large enough effect in the signal ratio in the repeat runs, with a control signal flat, not every such curve was filed as active; inconclusive = weak or mixed curves, or effect the other way; inactive = no such curve, though single readings can be large or run the other way; the % refers to the signal ratio)
Summary of the method: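 Activation was read as beta-lactamase FRET signal from LiveBLAzer B/G substrate, added for 2 h at room temperature. Before that, GeneBLAzer AR-UAS-bla GripTite (HEK293) cells had 16 h compound exposure at 37C.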

[17] = target: Androgen receptor (Homo sapiens) (UniProt P10275); experiment: qHTS assay to identify small molecule agonists of the androgen receptor (AR) signaling pathway using the MDA cell line (AID 743040; also: nearly all actives have a fitted effect of over 20% in size); details: MDA-kb2 AR-luc cells, MMTV luciferase, 16 h; activity change: at 70.3 µM (top of the series), stronger effect = higher value
Summary of the method: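 Stable MMTV-luciferase reporter in MDA-kb2 cells; note the promoter carries GR as well as AR response elements. 16 h compound treatment, 37C, 0% CO2; ONE-Glo luminescence endpoint.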

[18] = target: Androgen receptor (Homo sapiens) (UniProt P10275); experiment: qHTS assay to identify small molecule antagonists of the androgen receptor (AR) signaling pathway using the MDA cell line (AID 743042; also: nearly all actives have a fitted effect of over 55% in size)
Summary of the method: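 Antagonist mode: compounds plus R1881 agonist added to MDA-kb2 AR-luc cells, incubated 16 h at 37C. Luciferase reporter luminescence quantified, with multiplexed CellTiter-Fluor readout for cell viability.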

[19] = qHTS assay to identify small molecule antagonists of the thyroid receptor (TR) signaling pathway - cell viability counter screen (AID 743064); also: nearly all actives have a fitted effect of over 50% in size
Summary of the method: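 In-well cytotoxicity read by CellTiter-Fluor (30 min, 37 C) following 23.5 h exposure of GH3 cells bearing a TRE-luciferase sensor. Compounds were added alongside 1 nM (final) T3 to drive TR transactivation.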

[20] = qHTS assay to identify small molecule antagonists of the thyroid receptor (TR) signaling pathway (AID 743065); also: nearly all actives have a fitted effect of over 55% in size; also: potency is read from the fitted curve at half-maximal effect
Summary of the method: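 Antagonism measured as loss of luciferase signal in GH3 cells stably carrying a TRE-luciferase reporter, co-treated with compound and T3 (1 nM final) for 23.5 h at 37 C. Viability was read in the same well by CellTiter-Fluor.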

Androgen receptor (Homo sapiens), sequence (P10275 whole entry, looked up): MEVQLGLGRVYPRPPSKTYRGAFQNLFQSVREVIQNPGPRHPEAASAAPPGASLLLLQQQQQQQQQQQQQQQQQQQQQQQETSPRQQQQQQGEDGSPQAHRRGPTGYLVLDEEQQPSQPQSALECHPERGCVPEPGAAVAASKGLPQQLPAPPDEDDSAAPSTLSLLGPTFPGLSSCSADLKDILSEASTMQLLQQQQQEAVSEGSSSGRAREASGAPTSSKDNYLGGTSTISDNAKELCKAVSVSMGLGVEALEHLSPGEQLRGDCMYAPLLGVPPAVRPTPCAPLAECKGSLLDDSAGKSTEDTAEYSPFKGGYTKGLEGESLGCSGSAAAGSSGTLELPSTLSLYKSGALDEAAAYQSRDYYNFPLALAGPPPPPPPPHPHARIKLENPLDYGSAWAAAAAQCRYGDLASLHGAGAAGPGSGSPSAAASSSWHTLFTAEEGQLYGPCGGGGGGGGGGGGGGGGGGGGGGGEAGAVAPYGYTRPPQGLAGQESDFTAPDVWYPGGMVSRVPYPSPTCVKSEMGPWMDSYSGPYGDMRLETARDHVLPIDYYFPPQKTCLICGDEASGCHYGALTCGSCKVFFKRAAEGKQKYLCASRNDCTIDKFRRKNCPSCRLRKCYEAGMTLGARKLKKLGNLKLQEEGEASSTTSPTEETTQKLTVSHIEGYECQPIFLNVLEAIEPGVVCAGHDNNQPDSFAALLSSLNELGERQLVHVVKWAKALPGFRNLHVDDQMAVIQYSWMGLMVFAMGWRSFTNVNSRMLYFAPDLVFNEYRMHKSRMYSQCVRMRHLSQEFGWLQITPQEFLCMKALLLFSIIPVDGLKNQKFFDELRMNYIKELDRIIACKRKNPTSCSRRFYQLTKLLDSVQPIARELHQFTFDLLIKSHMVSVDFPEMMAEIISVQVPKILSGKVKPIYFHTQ
Aromatase (Homo sapiens), sequence (P11511 whole entry, looked up): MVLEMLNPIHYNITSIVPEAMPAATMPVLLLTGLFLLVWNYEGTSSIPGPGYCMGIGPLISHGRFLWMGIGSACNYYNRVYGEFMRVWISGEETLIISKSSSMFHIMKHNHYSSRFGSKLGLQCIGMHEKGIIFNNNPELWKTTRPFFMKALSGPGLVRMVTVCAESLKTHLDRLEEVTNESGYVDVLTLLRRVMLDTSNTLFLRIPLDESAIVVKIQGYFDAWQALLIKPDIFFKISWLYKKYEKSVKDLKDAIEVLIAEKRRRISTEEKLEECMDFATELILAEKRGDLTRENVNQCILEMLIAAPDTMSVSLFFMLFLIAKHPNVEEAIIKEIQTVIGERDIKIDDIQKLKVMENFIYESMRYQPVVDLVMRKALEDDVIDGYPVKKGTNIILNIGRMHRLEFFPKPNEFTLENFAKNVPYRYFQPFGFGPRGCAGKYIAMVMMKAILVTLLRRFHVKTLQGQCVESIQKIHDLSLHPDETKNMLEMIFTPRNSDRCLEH
Estrogen receptor (Homo sapiens), sequence (P03372 whole entry, looked up): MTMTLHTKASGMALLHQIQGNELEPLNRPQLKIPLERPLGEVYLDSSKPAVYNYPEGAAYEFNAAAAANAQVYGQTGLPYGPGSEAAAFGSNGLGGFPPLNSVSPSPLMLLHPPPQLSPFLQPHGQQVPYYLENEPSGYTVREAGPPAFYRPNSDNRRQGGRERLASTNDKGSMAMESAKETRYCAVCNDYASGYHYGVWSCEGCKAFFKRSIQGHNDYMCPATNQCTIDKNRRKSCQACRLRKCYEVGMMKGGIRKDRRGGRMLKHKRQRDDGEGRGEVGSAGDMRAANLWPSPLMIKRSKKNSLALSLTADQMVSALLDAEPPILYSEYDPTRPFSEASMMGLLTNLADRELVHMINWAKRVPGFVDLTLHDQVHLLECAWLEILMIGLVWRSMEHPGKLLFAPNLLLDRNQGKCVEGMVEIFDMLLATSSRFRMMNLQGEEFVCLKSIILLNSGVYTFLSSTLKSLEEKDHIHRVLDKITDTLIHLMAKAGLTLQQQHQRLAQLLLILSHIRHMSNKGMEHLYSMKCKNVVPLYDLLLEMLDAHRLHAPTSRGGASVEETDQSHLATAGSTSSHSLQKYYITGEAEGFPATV

SMILES | Potency [1] | Potency [2] | Potency [3] | Potency [4] | Potency [5] | Potency [6] | Potency [7] | Potency [8] | Potency [9] | Potency [10] | Potency [11] | Potency [12] | Potency [13] | Potency [14] | Potency [15] | Potency [16] | Potency [17] | Potency [18] | Potency [19] | Potency [20]
c1ccc(P(c2ccccc2)c2ccccc2)cc1 | inactive | 55.5 µM (active) and 61.1 µM (active) | 12.4 µM (active) and 61.1 µM (active) | 19.7 µM (active) and 54.5 µM (active) | inactive | inactive | inactive | inactive | inactive | inactive | inactive | inactive | inactive | inactive | – | – | – | – | – | –
CCN(CC)C(=O)/C(Cl)=C(\C)OP(=O)(OC)OC | inactive | inactive | inactive | – | inactive | inactive | inactive | inactive | inactive | inactive | inactive | inactive | inactive | inactive | inactive | inactive | inactive | inactive | inactive | inactive
CCCCNC(=O)n1c(NC(=O)OC)nc2ccccc21 | inactive | 9.64 µM (active) and 8.63 µM (active) | 5.42 µM (active) and 6.86 µM (active) | 6.82 µM (active) and 8.63 µM (active) | – | inactive | inactive | inactive | inactive | inactive | 34.4 µM (active) | inactive | inactive | inactive | – | inactive | inactive | inactive | – | 7.66 µM (active) and 8.63 µM (active)
CCC(C)c1ccc(O)cc1 (stereo not drawn) | inactive | inactive | inactive and 61.1 µM (active) | inactive and 43.3 µM (active) | inactive | inactive | inactive | – | inactive | – | – | – | inactive | – | – | – | – | – | inactive | inactive
CNC(=O)N(C)c1nnc(C(C)(C)C)s1 | inactive | inactive | inactive | inactive | inactive | inactive | inactive | inactive | inactive | inactive | inactive | inactive | inactive | inactive | – | – | – | – | inactive | inactive
c1ccc(NNc2ccccc2)cc1 | inactive | inactive and 30.6 µM (active) | 24.3 µM (active) | inactive and 27.3 µM (active) | inactive | inactive | inactive | – | inactive | – | – | – | inactive | – | – | – | – | – | inactive | 68.6 µM (active)
OCC(O)CO | inactive | inactive | inactive | inactive | inactive | inactive | inactive | inactive | inactive | inactive | inactive | inactive | inactive | inactive | – | – | – | – | – | inactive
CCCCCCCCCCCOC(=O)c1ccccc1C(=O)OCCCCCCCCCCC | inactive | inactive | inactive | inactive | inactive | inactive | inactive | inactive | inactive | inactive | 26.6 µM (active) and inactive | inactive | inactive | inactive | – | – | – | – | inactive | inactive
CCN(CC)N=O | inactive | inactive | inactive | – | inactive | inactive | inactive | – | inactive | – | – | – | inactive | inactive | – | – | – | – | inactive | inactive
CCCCC(CC)COC(=O)c1ccc(C(=O)OCC(CC)CCCC)c(C(=O)OCC(CC)CCCC)c1 (stereo not drawn) | inactive | inactive | inactive | – | inactive | inactive | inactive | – | inactive | – | – | – | inactive | inactive | – | inactive | inactive | inactive | – | inactive
CC(C)C(=O)OCC(C)(C)C(OC(=O)C(C)C)C(C)C (stereo not drawn) | inactive | – | – | – | inactive | inactive | inactive | inactive | inactive | 6.92 µM [inconclusive] (active) | 12.2 µM (active) | inactive | inactive | inactive | – | – | – | – | – | –
CCC(C)(C)c1ccc(O)cc1 | – | inactive and 54.5 µM (active) | inactive and 61.8 µM (active) and 30.6 µM (active) | inactive and 54.5 µM (active) | inactive | inactive | inactive | inactive | inactive | inactive and 15.7 µM [inconclusive] (active) and 55 µM [activator] (active) | 17.4 µM (active) and 24.3 µM (active) | inactive | inactive | inactive | – | – | – | – | inactive | inactive
Cc1ccc(OP(=O)(Oc2ccc(C)cc2)Oc2ccc(C)cc2)cc1 | inactive | – | 38.6 µM (active) | 43.2 µM (active) and 48.6 µM (active) | inactive | – | inactive | – | inactive | – | – | – | inactive | inactive | – | – | – | – | inactive | inactive
Oc1ccc(-c2ccccc2)cc1 | inactive | inactive | 60.3 µM (active) | – | inactive | inactive | inactive | inactive | inactive | – | – | – | inactive | inactive | – | – | – | – | – | –
CC1(C)C(C=C(Cl)Cl)C1C(=O)OC(C#N)c1cccc(Oc2ccccc2)c1 (stereo not drawn) | inactive | – | inactive | 61.1 µM (active) | inactive | inactive | inactive | inactive | inactive | inactive | inactive | inactive | inactive | inactive | – | – | – | – | inactive | –
